The record followed here is PubChem BioAssay AID602329 (Broad Institute, 2012).

The structures appear in SMILES notation. About 510 (0.14%) of roughly 360,000 compounds were called active.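 How the source made its calls: active means mean normalized replicate activity at least 40 and at least half of replicates scoring 40 or more; inconclusive means only one of the two criteria met; inactive means mean below 40 and under half of replicates reaching 40.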 The entries come from a sample that favours actives as a whole.

For the test, the target named is DNA repair and recombination protein RAD54-like (Homo sapiens) (UniProt Q92698). Description: RAD54 Holliday junction migration blockers – biochemical, fluorescence, single point, primary screen (AID 602329).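 Further: 0% = median of neutral control wells and 100% = median of positive control wells; inhibitors cause a drop in the FAM fluorescence signal.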 The following applies: RAD54 Holliday junction branch migration, FAM/BHQ fluorescence; at 10.4 µM; active compounds read high.
DNA repair and recombination protein RAD54-like (Homo sapiens), sequence (Q92698 whole entry, looked up): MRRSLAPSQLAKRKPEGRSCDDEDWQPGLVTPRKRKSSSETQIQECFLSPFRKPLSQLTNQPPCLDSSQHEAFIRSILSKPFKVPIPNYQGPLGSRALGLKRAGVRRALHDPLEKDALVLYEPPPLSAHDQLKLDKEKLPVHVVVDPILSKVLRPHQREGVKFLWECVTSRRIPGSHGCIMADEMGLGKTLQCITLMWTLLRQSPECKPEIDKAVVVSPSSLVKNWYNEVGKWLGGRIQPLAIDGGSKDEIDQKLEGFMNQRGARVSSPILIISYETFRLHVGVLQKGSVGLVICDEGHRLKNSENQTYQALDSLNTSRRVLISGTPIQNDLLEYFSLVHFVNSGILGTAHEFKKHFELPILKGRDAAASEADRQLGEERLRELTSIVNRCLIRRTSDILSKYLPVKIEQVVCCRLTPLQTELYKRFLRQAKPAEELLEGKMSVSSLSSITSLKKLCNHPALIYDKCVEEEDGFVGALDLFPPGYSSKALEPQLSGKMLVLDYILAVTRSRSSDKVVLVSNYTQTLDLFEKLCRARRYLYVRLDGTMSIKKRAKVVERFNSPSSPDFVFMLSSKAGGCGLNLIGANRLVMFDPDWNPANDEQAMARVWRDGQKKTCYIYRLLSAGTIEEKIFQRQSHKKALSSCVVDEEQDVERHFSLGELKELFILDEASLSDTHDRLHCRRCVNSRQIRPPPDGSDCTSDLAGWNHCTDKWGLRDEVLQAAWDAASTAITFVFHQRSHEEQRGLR
With `O=C(CC1CC1)Nc1ccc2c(c1)[C@@H]1C[C@@H](CC(=O)NC3CCCCC3)O[C@H](CO)[C@@H]1O2`, the inhibition was -1.82% (inactive). Under `C/C=C/c1cnc2c(c1)C(=O)N([C@@H](C)CO)C[C@H](C)[C@H](CN(C)C(=O)CN1CCOCC1)O2` stands 2.37% (inactive); under `CC(C)NC(=O)Nc1ccc2c(c1)C(=O)N([C@H](C)CO)C[C@@H](C)[C@@H](CN(C)Cc1ccncc1)O2`, -0.866% (inactive).

With `C[C@@H]1CCCCO[C@@H](CN(C)C(=O)NC2CCCCC2)[C@H](C)CN([C@H](C)CO)C(=O)c2cc(NC(=O)c3ccccc3)ccc2O1`, the inhibition was -0.448% (inactive). Under `CC1CCc2sc3nc(N4CCN(CCO)CC4)n4ncnc4c3c2C1` (configuration not stated) stands 53.7% (active); under `CN1CCC[C@@H]1CCO[C@](C)(c1ccccc1)c1ccc(Cl)cc1`, 11.3% (inactive).

Turning to `COc1cccc(C(=O)Nc2ccc3c(c2)C(=O)N(C)[C@@H]2CC[C@@H](CC(=O)NCCCN4CCOCC4)O[C@@H]2CO3)c1`, the inhibition is 8.84% (inactive). Turning to `COc1ccccc1C(=O)N1C[C@H]2[C@@H](c3ccccc31)[C@H](CO)N2C(=O)C1CC1`, the inhibition is -5.07% (inactive). For the compound `CC1CCN(C(=O)CCNC(=O)c2ccccc2)CC1`, the inhibition is -8.53% (inactive). Turning to `C[C@@H]1CN([C@H](C)CO)C(=O)c2cccc(NC(=O)Nc3ccc4c(c3)OCO4)c2O[C@@H]1CN(C)Cc1ccccc1`, the inhibition is -7.8% (inactive). With `CCCCCCCCCCOC(=O)Cn1c(COc2ccc(C)cc2)[n+](C)c2ccccc21` the figure was 50.3% (active); with `Cc1cccc(N(C)C(=O)c2cc3c(=O)[nH]c4ccc(C)cc4c3s2)c1`, -5.82% (inactive). For the compound `CNC(=O)C[C@H]1CC[C@H]2[C@@H](COc3ccc(NC(=O)c4cccc(OC)c4)cc3C(=O)N2C)O1`, the inhibition is 7.1% (inactive). As for `COCC(=O)Nc1ccc2c(c1)[C@@H]1C[C@@H](CC(=O)N3CCN(C)CC3)O[C@H](CO)[C@@H]1O2`, the inhibition was 7.82% (inactive). As for `CN1c2ccc(-c3ccccc3)cc2[C@@H]2[C@@H](CCN2C(=O)c2ccccc2F)[C@@H]1CO`, the inhibition is 4.56% (inactive). Under `COCC(=O)Nc1ccc2c(c1)[C@@H]1C[C@H](CC(=O)NCc3cc(F)ccc3F)O[C@@H](CO)[C@@H]1O2` stands -1.13% (inactive). As to `O=C(N[C@@H]1C=C[C@H](CC(=O)N2CCOCC2)O[C@H]1CO)c1ccccn1`, the inhibition is -0.273% (inactive).

In the case of `CN1c2ccc(-c3cccc(C#N)c3)cc2[C@@H]2[C@@H](CCN2C(=O)NC2CCCCC2)[C@@H]1CO`, the inhibition was -3.76% (inactive). Under `CCCNC(=O)C[C@@H]1CC[C@H]2[C@@H](COC[C@@H](O)CN2Cc2ccccc2F)O1` stands 6.11% (inactive); under `CO[C@@H](CN(C)S(=O)(=O)c1cccc(Cl)c1)[C@H](C)CN([C@H](C)CO)S(=O)(=O)c1cccc(Cl)c1`, 1.71% (inactive); under `COc1cccc(-c2ccc3n(c2=O)C[C@@H]2[C@@H](CO)[C@H](C(=O)N4CCCCC4)N[C@H]32)c1`, -5.16% (inactive). Under `CC(C)C(=O)Nc1ccc2c(c1)C(=O)N(C)[C@H]1CC[C@H](CC(=O)NCc3ccc(F)cc3)O[C@H]1CO2` stands 7.1% (inactive); under `COc1ccc(S(=O)(=O)Nc2ccc3c(c2)C(=O)N([C@@H](C)CO)C[C@@H](C)[C@@H](CN(C)S(C)(=O)=O)O3)cc1`, -4.67% (inactive); under `CCN1CCN(CCNC(=O)c2ccc3c(c2)NC(=O)/C(=C\c2ccc(OC)c(OC)c2)S3)CC1`, 72.7% (active). As for `CCC(=O)N1C[C@@H](C)[C@H](OC)CN(C)C(=O)c2ccc(NC(=O)c3cc(C)on3)cc2OC[C@H]1C`, the inhibition was -6.97% (inactive). With `O=C(COC(=O)CCCN1C(=O)c2cccc3cccc(c23)C1=O)NC1CCS(=O)(=O)C1` (configuration not stated) the figure was -5.27% (inactive). Under `CCN(CC)CCCNC(=O)c1cc2c(=O)[nH]c3ccc(C)cc3c2s1` stands 51.5% (active); under `C#Cc1ccc([C@H]2C=C(C(=O)O)O[C@@H](OCC)[C@@H]2CCCO)cc1`, -9.94% (inactive).

`O=C(Nc1cc(F)ccc1F)N1C[C@H]2[C@@H](c3ccccc31)[C@@H](CO)N2C(=O)c1ccccc1`: the inhibition was 8.71% (inactive).

Take `COc1ccc(NC(=O)N[C@@H]2CC[C@H](CC(=O)NC3CCC3)O[C@H]2CO)cc1`: the inhibition is 4.37% (inactive). For the compound `CCC(=O)N(C)C[C@@H]1Oc2cc(C#CCOC)ccc2S(=O)(=O)N([C@@H](C)CO)C[C@@H]1C`, the inhibition is -1.77% (inactive). With `CCCNC(=O)[C@H]1[C@H](CO)[C@H]2Cn3c(cccc3=O)[C@H]2N1Cc1ccccc1Cl` the figure was -3.26% (inactive); with `CC(C)NC(=O)Nc1ccc2c(c1)C(=O)N([C@@H](C)CO)C[C@@H](C)[C@H](CN(C)C(=O)NC1CCCCC1)O2`, -6.48% (inactive). For `CC(C)NC(=O)Nc1ccc2c(c1)C(=O)N(C)[C@H]1CC[C@H](CC(=O)NCc3ccc(F)cc3)O[C@H]1CO2`, the inhibition is 7.11% (inactive). Turning to `COc1ccc(NC(=O)Nc2ccc3c(c2)CC(=O)N([C@@H](C)CO)C[C@@H](C)[C@@H](CN(C)Cc2ccc(Cl)c(Cl)c2)O3)cc1`, the inhibition was 12.1% (inactive). `CO[C@H]1CN(C)C(=O)c2ccc(NC(=O)c3cc(C)on3)cc2OC[C@H](C)N(C)C[C@H]1C`: the inhibition was -1.45% (inactive). In the case of `COc1ccc(NC(=O)Nc2ccc3c(c2)C(=O)N([C@H](C)CO)C[C@@H](C)[C@H](CN(C)Cc2ccccc2)O3)cc1`, the inhibition is 22.5% (inactive). With `CO[C@@H]1CN(C)C(=O)c2ccc(NS(C)(=O)=O)cc2OC[C@H](C)NC[C@H]1C` the figure was 0.663% (inactive); with `COc1ccc(NC(=O)Nc2ccc3c(c2)C(=O)N([C@@H](C)CO)C[C@H](C)[C@@H](CN(C)Cc2ccc4c(c2)OCO4)O3)cc1`, 3.59% (inactive). Consider `C[C@@H]1CN([C@@H](C)CO)C(=O)c2cccc(NS(=O)(=O)c3ccccc3)c2O[C@@H]1CN(C)S(=O)(=O)c1ccc(F)cc1`, for which the inhibition is -8.79% (inactive).

For `C[C@H]1CN([C@@H](C)CO)C(=O)c2cc(C#CCN(C)C)cnc2O[C@H]1CN(C)C(=O)Cc1ccccc1`, the inhibition was 3.35% (inactive). With `CCNC(=O)[C@@H]1[C@@H](CO)[C@@H]2Cn3c(ccc(C4=CCCC4)c3=O)[C@H]1N2Cc1ccccc1` the figure was 2.92% (inactive); with `CN1C(=O)c2cc(NS(=O)(=O)c3ccccc3F)ccc2OC[C@@H]2O[C@@H](CC(=O)NC3Cc4ccccc4C3)CC[C@@H]21`, -2.97% (inactive). For the compound `CN(C)C(=O)C[C@@H]1C[C@@H]2c3cc(NC(=O)NC4CCCCC4)ccc3O[C@@H]2[C@H](CO)O1`, the inhibition was -2.4% (inactive). Under `Cc1ccc(S(=O)(=O)N(C)C[C@H]2Oc3ccc(NC(=O)C4CC4)cc3C(=O)N([C@H](C)CO)C[C@H]2C)cc1` stands 8.82% (inactive); under `O=C(NCCCN1CCOCC1)c1cc(-c2cccc(O)c2)on1`, 10.7% (inactive); under `COc1cccc(NC(=O)Nc2ccc3c(c2)C(=O)N(C)C[C@@H](OC)[C@H](C)CN(CC2CC2)[C@H](C)CO3)c1`, 8.71% (inactive). Regarding `CCCNC(=O)Nc1ccc2c(c1)C(=O)N(C)C[C@H](OC)[C@H](C)CN(Cc1ccncc1)[C@H](C)CO2`, the inhibition is 3.54% (inactive).

`CN1CCN(C(=O)C[C@H]2C[C@H]3c4cc(NC(=O)C5CCC5)ccc4O[C@H]3[C@H](CO)O2)CC1`: the inhibition is 6.76% (inactive). Under `CC(=O)Nc1cc(-c2ccc(N3CCN(C)CC3)cc2)cn2c(-c3ccc(F)cc3)cnc12` stands 36.5% (inactive); under `O=C(Cc1ccncc1)NCC[C@H]1CC[C@H](NC(=O)Nc2cccc(F)c2)[C@H](CO)O1`, -5.21% (inactive); under `COc1ccc(NC(=O)Nc2ccc3c(c2)CC(=O)N([C@@H](C)CO)C[C@H](C)[C@H](CN(C)C(=O)Nc2ccc4c(c2)OCO4)O3)cc1`, -3.32% (inactive).

With `CC(C)NC(=O)N(C)C[C@H]1OCCCC[C@H](C)Oc2ccc(NC(=O)Nc3ccc4c(c3)OCO4)cc2C(=O)N([C@H](C)CO)C[C@@H]1C`, the inhibition is -0.838% (inactive). Consider `CCCC#Cc1ccc2c(c1)O[C@H](CN(C)C(=O)c1ccncc1)[C@H](C)CN([C@H](C)CO)S2(=O)=O`, for which the inhibition is 12.3% (inactive).

As for `COc1cccc(NC(=O)N(C)C[C@H]2Oc3cc(/C=C/c4ccccc4)ccc3S(=O)(=O)N([C@H](C)CO)C[C@@H]2C)c1`, the inhibition is -2.16% (inactive).

`CC(=O)N(C)C[C@H]1Oc2cc(C#Cc3ccccc3F)ccc2S(=O)(=O)N([C@H](C)CO)C[C@@H]1C`: the inhibition is 2% (inactive). Under `C[C@H]1CCCCO[C@@H](CN(C)C(=O)c2ccccc2)[C@@H](C)CN([C@@H](C)CO)C(=O)c2cc(NS(=O)(=O)c3cccs3)ccc2O1` stands -5.69% (inactive).

In general, inhibition refers to the change of the read-out against control, counted positive when it falls.
